Out of some 1,500 compounds screened, about 460 (31%) were called active. Inconclusive results (about 1%) are left out.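 Rule for the calls: active = curve reaches 40% activation over neutral controls at an AC40 no higher than the top valid tested concentration; inconclusive = no clear call, values can overlap the other calls; inactive = signal moving opposite to the expected increase, and the rest.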 Only a sample is shown. Entries with a potency or affinity are not part of this list.
Experiment: activators of glucose-dependent insulin secretion, dose response, cell-based, INS-1E, Gaussia luciferase, luminescence, cherry-pick, set 2 (AID 977607);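 note: 0% = median of the plate neutral control wells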
Conditions: INS-1E GLuc insulin secretion reporter, 2-3 h, hits give high values; at 35 µM, 100% = signal doubled over neutral wells unless noted

Max activation, inactive:
Cc1cccc(NCc2ccccc2)c1 -18.2% [at 0.0016 µM, 100% = signal doubled over neutral wells]
Cc1ccc(NCc2cccc(B(O)O)c2)cc1 -34.5%
COc1ccc(/C=N/Nc2nc(-c3ccc(Cl)cc3)cc(C(F)(F)F)n2)c(OC)c1 30.4%
S=C(NCc1ccccc1)Nc1ccc2cn[nH]c2c1 -24.4% [at 0.046 µM, 100% = signal doubled over neutral wells]
COc1ccccc1C(=O)N/N=C(\C)CC(=O)Nc1ccc2c(c1)OCCO2 15.2% [at 0.005 µM, 100% = signal doubled over neutral wells]
CCOc1ncccc1C(=O)Nc1cccc(S(=O)(=O)NC2=NCCC2)c1 -12.4% [at 0.135 µM, 100% = signal doubled over neutral wells]
CCOc1ncccc1C(=O)NCc1ccc(C)cc1 -15% [at 0.046 µM, 100% = signal doubled over neutral wells]
CC(Oc1ccccc1Cl)C(=O)Nc1ccc(S(=O)(=O)Nc2nccs2)cc1 (stereo not given) -19.7% [at 0.135 µM, 100% = signal doubled over neutral wells]
CCOc1ncccc1C(=O)NNC(=O)c1ccccc1-n1cccc1 -7.28% [at 3.8 µM, 100% = signal doubled over neutral wells]
CNC(=O)c1cc(C(=O)c2ccccc2Br)c[nH]1 25.1% [at 0.135 µM, 100% = signal doubled over neutral wells]
COC(=O)CN(c1cccc(C)c1)S(=O)(=O)c1ccccc1 23.2% [at 0.42 µM, 100% = signal doubled over neutral wells]
O=C(Nc1ccc(F)cc1)N1CCCCN2[C@@H](CO)[C@@H](c3ccc(C#Cc4ccccc4)cc3)[C@@H]2C1 21.6% [at 0.0016 µM, 100% = signal doubled over neutral wells]
CCN(CC(=O)Nc1ccccc1OC)C(=O)C1CCCC1 -15.2% [at 3.8 µM, 100% = signal doubled over neutral wells]
O=C1CC(NS(=O)(=O)c2cccs2)CN1c1cccc(F)c1 (stereo not given) -15.9% [at 11 µM, 100% = signal doubled over neutral wells]
C=CCNC(=O)COc1coc(CN2CCN(C(=O)c3ccco3)CC2)cc1=O -8.4% [at 0.046 µM, 100% = signal doubled over neutral wells]
CCn1ncc2c1C(=O)NC1c3ccccc3C(=O)N21 (stereo not given) -17.7% [at 0.0016 µM, 100% = signal doubled over neutral wells]
c1ccc2nc3c(nc2c1)c1ccccc1n3CCN1CCOCC1 -14.9% [at 0.005 µM, 100% = signal doubled over neutral wells]
CC(=O)Nc1nc(C)nc(-c2ccccc2OC(C)=O)n1 -19.4% [at 0.046 µM, 100% = signal doubled over neutral wells]
O=c1c2ccccc2nc(-c2ccco2)n1Cc1ccccc1 -18.2% [at 0.046 µM, 100% = signal doubled over neutral wells]
O=c1c2ccccc2nc(-c2ccco2)n1/N=C/c1ccco1 -20.6% [at 0.0016 µM, 100% = signal doubled over neutral wells]
CSc1ncccc1C(=O)NCCc1ccccc1F 23.1% [at 3.8 µM, 100% = signal doubled over neutral wells]
O=C(NCCCNc1ccnc2cc(Cl)ccc12)c1ccccc1F -28.3%
COCCOc1ccc(C(F)(F)F)cc1NC(=O)c1ccccc1F -23.9% [at 3.8 µM, 100% = signal doubled over neutral wells]
O=S(=O)(c1cccs1)N1CN(C2CCCCC2)c2nc3ccccc3nc21 -12.2%
Cc1ccc(S(=O)(=O)N(CC(=O)Nc2ccc(C)cc2C)C(=O)N2CCN(C)CC2)cc1 42% [at 0.046 µM, 100% = signal doubled over neutral wells]
Cc1ccc(OCC(=O)NNC(=O)CCC(=O)Nc2ccc(C)cc2C)cc1 -27.6% [at 3.8 µM, 100% = signal doubled over neutral wells]
CC(=O)N1CCN(C(=O)COC(=O)c2ccc(S(C)(=O)=O)cc2)CC1 25.9%
CCC(=O)Nc1nnc(Sc2ccc(N(C)C)cc2)s1 -22.3% [at 0.046 µM, 100% = signal doubled over neutral wells]
CCSc1nnc(NC(=O)c2csc(C)c2)s1 -21.3% [at 0.0016 µM, 100% = signal doubled over neutral wells]
CCC(CC)NC(=O)CN1CCN(S(=O)(=O)c2cccs2)CC1 -15.7% [at 3.8 µM, 100% = signal doubled over neutral wells]
Cc1nnc2c(NCCC(C)C)nc3ccccc3n12 -15%
Cc1ccc(-n2ncc3c2CC(C)(C)CC3NC(=O)CCCN2CCCC2=O)cc1 (stereo not given) -26.8% [at 0.046 µM, 100% = signal doubled over neutral wells]
CC1(C)Cc2c(cnn2-c2ccccc2)C(NC(=O)CCN2CCCC2=O)C1 (stereo not given) -18.4%
CCCn1nc(NC(=O)c2ccco2)c2cc3ccccc3nc21 -15.7% [at 0.0016 µM, 100% = signal doubled over neutral wells]
CCn1nc(NC(=O)c2ccco2)c2cc3ccccc3nc21 61.7% [at 11 µM, 100% = signal doubled over neutral wells]
CCOc1ccc(CCNC(=O)CCNC(=O)c2ccco2)cc1OCC 12.9% [at 3.8 µM, 100% = signal doubled over neutral wells]
CC1(C)CC(=O)C(C=NC2CC(C)(C)NC(C)(C)C2)=C(O)C1 -17.1% [at 0.005 µM, 100% = signal doubled over neutral wells]
CCSc1nnc(-c2cccnc2)n1-c1ccc(C)c(Cl)c1 -13.6% [at 0.0016 µM, 100% = signal doubled over neutral wells]
CN(c1ccc(C(=O)N2CCN(Cc3ccccc3)CC2)cc1)S(=O)(=O)c1ccccc1 -44.5%
O=C(CN1C(=O)CCC1=O)Nc1cccc2c1C(=O)NC2=O -14.9% [at 1.2 µM, 100% = signal doubled over neutral wells]
O=C(NNC1CCN(Cc2ccccc2)CC1)c1ccccc1 -25% [at 3.8 µM, 100% = signal doubled over neutral wells]
N=c1n(CCN2CCCCC2)c2ccccc2n1CC(O)COc1ccccc1 (stereo not given) -22.3% [at 1.2 µM, 100% = signal doubled over neutral wells]
CN(Cc1ccc(OCC(O)CN(C)Cc2ccccc2)cc1)Cc1nccn1C (stereo not given) -10.6% [at 0.0016 µM, 100% = signal doubled over neutral wells]
Cc1cccc2[nH]c3c(N4CC=C(c5ccc(F)cc5)CC4)ncnc3c12 18.7% [at 1.2 µM, 100% = signal doubled over neutral wells]
FC(F)(F)c1cc(-c2ccccc2)nc(-n2cc(Cl)cn2)n1 -21.3% [at 0.015 µM, 100% = signal doubled over neutral wells]
CCN(C[C@H]1N[C@@](CC)(C(=O)OC)[C@H]2C(=O)N(C)C(=O)[C@@H]12)S(=O)(=O)c1ccc(OC)cc1 -12.8% [at 0.42 µM, 100% = signal doubled over neutral wells]
COc1ccc(C(=O)C2CCCN(Cc3cccn3-c3nccs3)C2)cc1OC (stereo not given) -15.9% [at 0.005 µM, 100% = signal doubled over neutral wells]
COc1ccc(F)cc1C(=O)C1CCCN(C(=O)c2ccc(C(C)=O)s2)C1 (stereo not given) -19.8%
CCOC(=O)c1[nH]cnc1C(=O)NC(C)C -21.9% [at 0.135 µM, 100% = signal doubled over neutral wells]
CC(C)C[C@H](NC(=O)c1nc[nH]c1C(=O)NC1CCN(C(=O)OC(C)(C)C)CC1)C(=O)OC(C)(C)C 60.6%
CN1C(=O)NC(c2ccc(O)cc2)C2=C1CN(c1ccccc1)C2=O (stereo not given) -22.4% [at 3.8 µM, 100% = signal doubled over neutral wells]
CC(C)c1c(C(=O)N/N=C/c2cccc3ccccc23)nnn1-c1nonc1N -43.8%
O=C(COc1ccccc1Cl)NNC(=O)c1ccc2nc[nH]c2c1 15.8% [at 1.2 µM, 100% = signal doubled over neutral wells]
COC(=O)C[C@@H]1OC[C@H](C(C)C)N1S(=O)(=O)c1ccc(C)cc1 -15.5%
O=C(COC(=O)c1ncc(Cl)c(Cl)c1Cl)NC1CCS(=O)(=O)C1 (stereo not given) -18.3%

From PubChem BioAssay AID977607 (Broad Institute, 2014)
